From PubChem BioAssay
Shown are actives, neighbours in structure and some others; about 2.7% of the full set was active somewhere.
SKN-1 inh = C. elegans SKN-1 inhibition; C. elegans VP596 Pgst-4::GFP/RFP ratio, acrylamide-induced, 24 h; inhibition, % at 21.8 µM; 360,000 compounds, 0.49% hits;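 active = interference check ratio from 0.5 to 1.5 plus GFP to RFP signal ratio inhibition reaching or exceeding a fixed threshold, cut at about 30% in these data, passing the limit was not always enough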
CendR NRP1 mod = modulators of CendR peptide binding to human neuropilin-1; FAM-RPARPAR peptide binding to NRP-1, fluorescence polarization; O14786; inhibition, % at 25 µM; 360,000 compounds, 0.85% hits;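 active = inhibition or corrected inhibition above about 18%, plus a signal ratio from 0.5 to 1.5, limit read from the data, passing the limit was not always enough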
F508del corr = correctors of CFTR F508del function in bronchial epithelial cells. CFBE cells, YFP halide quenching; stimulated with forskolin plus potentiator P3; % fluorescence drop versus neutral controls. activity (quench increase), % at 7.58 µM. 350,000 compounds, 0.36% hits. AID 720511;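 active = mean added fluorescence quench of at least 8% versus neutral control, with both replicates also reaching 8%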;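 also: cells transiently co-express mutant CFTR-F508del with the halide-sensitive YFP; corrector assay measuring rescue of mutant channel to the surface after 24 h compound exposure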
ATG4B inhibitor = blocks human ATG4B protease cleavage of LC3 substrate; ATG4B cleavage of LC3-PLA2, NBD-HPC fluorescence, 1 h; inhibition, % at 8.33 µM; 340,000 compounds, 0.51% hits; AID 504462; in the data active = inhibition above about 40%
Target sequence (Q9Y4P1 whole entry, looked up): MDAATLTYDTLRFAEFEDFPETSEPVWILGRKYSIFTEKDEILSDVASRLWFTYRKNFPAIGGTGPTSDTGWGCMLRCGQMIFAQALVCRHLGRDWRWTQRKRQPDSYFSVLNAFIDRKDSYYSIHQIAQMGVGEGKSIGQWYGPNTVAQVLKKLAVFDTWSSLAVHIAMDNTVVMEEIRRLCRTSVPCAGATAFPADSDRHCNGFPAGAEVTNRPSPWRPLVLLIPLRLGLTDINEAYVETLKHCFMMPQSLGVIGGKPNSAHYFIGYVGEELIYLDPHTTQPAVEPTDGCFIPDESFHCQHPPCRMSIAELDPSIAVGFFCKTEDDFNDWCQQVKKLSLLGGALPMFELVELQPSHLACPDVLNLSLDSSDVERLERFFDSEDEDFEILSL
MPTP block = blocks calcium-induced mitochondrial swelling | AID 602449 | 360,000 compounds, 1.4% hits | isolated mouse mitochondria, Ca2+ swelling absorbance, 30 min | inhibition, % at 10 µM;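 active = inhibition of 50% or more, scaled per plate between neutral and stimulator controls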;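 also: 0% = DMSO wells given calcium and 100% = 1 mM EGTA wells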
Rh123 counter = membrane potential counter-screen of mitochondrial pore inhibitors; shares compounds with MPTP block; inhibition, % at 10 µM; 5,000 compounds, 78% hits; isolated mitochondria, Rhodamine 123 fluorescence; in the data active = inhibition above about 22%;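 also: 0% = DMSO vehicle and 100% = positive control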
MPTP abs DR = dose response confirmation of mitochondrial permeability transition pore inhibitors; isolated mitochondria swelling, absorbance; shares compounds with MPTP block; IC50, µM; 780 compounds, 58% hits; AID 651561; in the data active = IC50 below about 20 µM
MPTP cs DR = active in counter-screen for permeability transition pore inhibitors. 780 compounds, 49% hits. isolated mitochondria counterscreen, fluorescence read-out. shares compounds with MPTP block. IC50, µM; in the data active = IC50 below about 80 µM
Active calls of the source: *; i = inactive; x = no result shown.

SMILES | SKN-1 inh | CendR NRP1 mod | F508del corr | ATG4B inhibitor | MPTP block | Rh123 counter | others
C[C@H](CO)N1C[C@H](C)[C@@H](CN(C)CC2CC2)Oc2ccc(NC(=O)Nc3ccc4c(c3)OCO4)cc2CC1=O | x | x | 0.2 | x | x | x
Fc1ccc(-c2nnn(Cc3ccc(F)cc3Cl)n2)cc1 | 30.9 | 0.6 | -1.4 | 27.3 | -1.2 | x
Nc1ccc(C(=O)N/N=C\c2ccc(OC(=O)c3ccccc3Cl)cc2)cc1 | -11.9 | -4.1 | 0.8 | -0.1 | 2.6 | x
Cc1onc(-c2c(F)cccc2Cl)c1C(=O)Nc1nnc(C(F)(F)F)s1 | 12.4 | 3.4 | -7.1 | -3.5 | 46.5 | x
Cn1c(-c2c(N)n(CCc3ccccc3)c3nc4ccccc4nc23)nc2ccccc21 | 19.2 | -52.1 | -0.7 | 14.4 | 1.6 | x
O=C(Nc1ccc(Cl)c([N+](=O)[O-])c1)ONC1=NCCCCC1 | 5.1 | -7.4 | 1.4 | -6.2 | 81.5* | 90.8*
COc1ccc(CN(C)C[C@H]2Oc3ccc(NC(=O)Nc4ccc5c(c4)OCO5)cc3CC(=O)N([C@H](C)CO)C[C@H]2C)cc1 | x | x | 0.5 | x | x | x
CC(=O)c1c(C)[nH]c(C(=O)Nc2nc(-c3ccc(-c4ccccc4)cc3)cs2)c1C | -0.2 | -7.7 | x | -17.6 | 93.8* | 69.1*
Cc1ccc(S(=O)(=O)Nc2cccc3c2O[C@@H](CN(C)S(=O)(=O)c2ccc(C)cc2)[C@H](C)CN([C@H](C)CO)C3=O)cc1 | x | x | -3.6 | x | x | x
CN1CCC(NC(=O)Nc2ccc(Br)cc2)CC1 | -12.2 | -0.6 | -3.1 | -4.3 | 67.2* | 82.6*
Cc1c(N/N=C(\C#N)C(=O)c2ccccc2)c(=O)n(-c2ccccc2)n1C | 0.5 | -6.5 | x | 0.6 | -1.7 | x
O=C(Nc1ccc(Cl)c(C(F)(F)F)c1)c1ccco1 | 44.4* | -4.4 | x | 7.7 | 80.6* | 73.5*
O=C(C[C@@H]1CC[C@@H]2[C@H](COC[C@H](O)CN2C(=O)c2cccnc2)O1)NCc1ccc(-c2ccccc2)cc1 | x | x | -3.5 | x | x | x
CCCCCCCCCCS(=O)(=O)N/N=C/c1ccc([N+](=O)[O-])cc1 | 3.3 | 10.3 | 1.0 | -0.8 | 85.3* | 62.2*
Cc1cccc2sc(NNC(=O)c3cc(-c4cccs4)nc4ccccc34)nc12 | 19.6 | -2.5 | -1.3 | -3.5 | 68.0* | 86.9*
O=C(N/N=C/c1cc([N+](=O)[O-])ccc1O)NC12CC3CC(CC(C3)C1)C2 | 5.6 | 1.9 | x | -7.0 | 73.9* | 43.8*
c1ccc(C(Cc2nc(-c3ccncc3)no2)c2ccccc2)cc1 | -0.9 | -3.4 | x | -3.6 | 77.6* | 71.9*
COc1ccc(NC(=O)Nc2ccc3c(c2)CC(=O)N([C@H](C)CO)C[C@@H](C)[C@H](CN(C)Cc2ccc(C(=O)Nc4ccccc4N)cc2)O3)cc1 | x | x | -3.4 | x | x | x
Cc1ccc(S(=O)(=O)Nc2ccc3nc(C)sc3c2)cc1 | -7.6 | -15.1 | x | -13.7 | 67.7* | 105.2*
Cc1cc2oc(C(=O)Nc3ccc(S(=O)(=O)N4CCCC(C)C4)cc3)cc(=O)c2cc1Cl (stereo not given) | 2.6 | -9.1 | x | 16.6 | 73.4* | 6.7 | MPTP abs DR=>100;MPTP cs DR=<2.5*
O=[N+]([O-])c1ccc(-c2nc3ccc([N+](=O)[O-])cc3[nH]2)cc1 | 3.6 | 35.8* | x | -3.1 | 105.1* | 92.4*
CCC(C)c1ccc2oc(-c3ccc(NC(=O)Cn4cnc5c(=O)n(C)c(=O)n(C)c54)cc3)nc2c1 (stereo not given) | -6.3 | -12.1 | x | -8.4 | 84.1* | -8.4 | MPTP abs DR=i;MPTP cs DR=41.4*
COc1ccc(NC(=O)Nc2cccc3c2O[C@H](CN(C)S(C)(=O)=O)[C@H](C)CN([C@H](C)CO)C3=O)cc1 | x | x | -1.4 | x | x | x
CCN(CC)CCOc1ccc(/C(=C(\Cl)c2ccccc2)c2ccccc2)cc1 | -8.5 | 2.1 | 2.5 | 5.6 | 104.0* | -13.4
C[C@@H](NC(=O)C[C@@H]1CC[C@@H]2[C@H](COC[C@@H](O)CN2Cc2ccc(C(F)(F)F)cc2)O1)c1ccccc1 | x | x | -0.2 | x | x | x
SMILES | SKN-1 inh | CendR NRP1 mod | F508del corr | ATG4B inhibitor | MPTP block | Rh123 counter | others
CN(c1ccccc1)S(=O)(=O)c1cccc(NC(=O)CCNC(=O)c2ccc([N+](=O)[O-])cc2)c1 | -5.6 | 14.5 | -1.7 | -1.3 | 1.4 | x
N#C/C(=C/c1ccc(N2CCCC2)c([N+](=O)[O-])c1)c1nc2ccccc2[nH]1 | 20.7 | 6.0 | x | 0.5 | 53.1* | 34.7*
COCC(=O)N1[C@@H](C#N)[C@H](c2ccccc2-c2ccccc2)[C@@H]1CO | x | x | 2.4 | x | x | x
O=C(N/N=C/c1ccc(Cl)c([N+](=O)[O-])c1)c1cc(-c2ccccc2)nc2ccccc12 | 4.2 | 1.5 | 3.5 | 9.6 | 68.5* | 75.2*
CN1/C(=C/C=C(C#N)C#N)C(C)(C)c2ccccc21 | -34.5 | 133.5 | -15.7 | -39.7 | 7.3 | x
Cc1ccc2sc(N(CCCN(C)C)C(=O)c3ccc(S(=O)(=O)N4CCOCC4)cc3)nc2c1C | -18.5 | -15.3 | -1.7 | -15.3 | 16.1 | x
Cc1ccccc1C(=O)NNC(=S)NC(=O)c1ccc(Cl)cc1Cl | 6.4 | -9.7 | -1.3 | -7.2 | 76.1* | 5.0
CC1=NN(c2ccccc2)C(=O)/C1=C/c1ccc(Cl)cc1 | -12.4 | 2.7 | -0.8 | 2.1 | 97.8* | 83.7*
CCN(CC)S(=O)(=O)c1ccc(NC(=O)Nc2cccc(C(F)(F)F)c2)cc1 | -28.5 | 0.4 | x | 3.1 | 84.2* | 73.9*
CCN1[C@@H]2Cn3c(cccc3=O)[C@H]1[C@@H](C(=O)NC1Cc3ccccc3C1)[C@@H]2CO | x | x | 0.5 | x | x | x
COc1cccc(NC(=S)Nc2ccc(O)cc2)c1 | -2.1 | 17.9 | -0.8 | -4.0 | -1.2 | x
CCOc1ccccc1NC(=O)C1C(c2ccccc2)C1(Cl)Cl (stereo not given) | 9.9 | 5.5 | -0.6 | x | 1.2 | x
C=CCc1ccccc1OCCSc1nc2ccc([N+](=O)[O-])cc2s1 | 12.0 | -10.1 | x | -8.1 | 83.6* | 40.9*
COc1cc(-c2nc(CCNC(=O)c3ccco3)cs2)cc(OC)c1OC | 4.9 | 15.0 | -1.5 | -1.9 | 0.2 | x
CN(C)CC#Cc1ccc([C@@H]2[C@@H](CO)N3CCCCN(C(=O)C4CC4)C[C@@H]23)cc1 | x | x | -0.7 | x | x | x
O=C(c1ccccc1)c1cnc(Nc2ccc(Cl)c(Cl)c2)s1 | 0.1 | -0.3 | x | -8.1 | 62.4* | 44.1*
COc1ccc(C(=O)OCC(=O)N2CCCCC2)cc1[N+](=O)[O-] | -4.2 | 12.1 | -1.6 | 0.4 | -3.8 | x
O=C(Nc1ccc(Cl)c(Cl)c1)c1ccc(Cl)c(Cl)c1 | 4.1 | -2.9 | -1.8 | -2.5 | 22.7 | x
O=[N+]([O-])c1ccc(CN2CCN(c3nc4ccccc4s3)CC2)cc1 | -7.9 | 4.8 | -1.5 | 2.7 | 0.8 | x
CN(c1ccccc1)S(=O)(=O)c1ccc(NC(=S)Nc2ccccc2)cc1 | -5.6 | 1.2 | x | 2.0 | 96.2* | 90.7*
CC(C)C(=O)Nc1ccc2c(c1)C(=O)N(C)[C@@H]1CC[C@H](CC(=O)NCc3ccccc3)O[C@@H]1CO2 | x | x | -1.3 | x | x | x
CNC(=S)Nc1cc(Cl)ccc1Oc1ccccc1 | -4.1 | -6.3 | x | 9.6 | 1.5 | x
